Screening data deposited in PubChem BioAssay by National Center for Advancing Translational Sciences (NCATS).
An excerpt weighted towards active compounds, which were near 3.8% of everything screened.
TGFb SMAD3 inh = TGF-b pathway inhibition; HepG2 CAGA-GFP TGF-b/SMAD3 reporter, GFP fluorescence, 18 h; TGF-beta stimulated, 500 pg/mL final; Potency, µM (series often up to 46.1 µM), without a hit: at the top dose activity, negative = inhibition, actives largely listed as inhibitors; 410,000 compounds, 1.2% hits; AID 588855; further: on the % scale 0 is the no-effect control and ±100 the full control effect; nearly all actives have a fitted effect of over 65% in size
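Per well, imaged GFP fluorescence of HEPG2 CAGA-GFP cells gives the signal; cells get compound, then TGF-beta (500 pg/mL final), 18 h at 37 degrees C; %Activity versus -TGF-beta and +DMSO controls.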
A549 viability = counter-screen for Nrf2 inhibitors: cytotoxicity in A549 cells; A549 ARE-Fluc cells, CellTiter-Fluor viability, 18-24 h; Potency, µM (series often up to 46 µM), for the others: at the highest dose activity change, negative = cytotoxicity, hits mostly inhibitors; 390,000 compounds, 0.16% hits; AID 504648; further: on the % scale 0 is the no-effect control and ±100 the full control effect
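Cytotoxicity counterscreen: CellTiter-Fluor fluorescence was measured in A549 ARE_Fluc cells after 18-24 h of compound exposure in a concentration series. The subsequent BugLite luminescent read reports ARE-luciferase activity.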
Nrf2 inh = inhibitors of Nrf2 signaling | A549 ARE-Fluc reporter, luciferase luminescence, 18-24 h | 360,000 compounds, 2.1% hits | Potency, µM (top dose mostly 46 µM), inactives show at the top dose activity change, negative = inhibition, usual class: inhibitors | AID 504444; further: on the % scale 0 is the no-effect control and ±100 the full control effect; nearly all actives have a fitted effect of over 60% in size
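A549 ARE_Fluc cells (5000/well, 5% FBS OPTI-MEM) pre-incubated 2 h, then treated with compounds 18-24 h at 37C/5% CO2 in concentration-response. CellTiter-Fluor viability read first; BugLite luciferase luminescence after 15 min at room temperature gives Nrf2 activity.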
ATXN2 expr inh = reduces ATXN2 reporter expression in HEK-293 cells | HEK-293 ATXN2-luciferase reporter, luminescence, 24 h | 360,000 compounds, 0.72% hits | Potency, µM (highest dose often 57 µM), without a hit: at the highest dose activity change, negative = inhibition, hits mostly inhibitors; further: on the % scale 0 is the no-effect control and ±100 the full control effect; nearly all actives have a fitted effect of over 55% in size
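ATXN2-luciferase reporter cells (luciferase flanked by upstream and downstream ATXN2 gene portions) were treated 24 h at 37 °C with compounds at up to 57 uM. SteadyGlo luminescence gave expression; GF-AFC fluorescence gave viability.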
S2 tox = reduces viability in counter-screen for ATXN expression inhibitors; 400,000 compounds, 0.49% hits; S2 cells (HEK-293 line with an ATXN2-luciferase reporter) viability, CellTiter-Fluor protease fluorescence, 24 h; Potency, µM (doses to about 56.7 µM), hits mostly cytotoxic; AID 651635; further: nearly all actives have a fitted effect of over 40% in size
HepG2 tox = counter-screen for TGF-b inhibitors: cytotoxicity in HepG2 cells | 410,000 compounds, 0.76% hits | HepG2 CAGA-GFP viability, ATP luminescence, 18 h | Potency, µM (doses to about 46.1 µM), for the others: top-dose activity change, negative = cytotoxicity, most hits filed as cytotoxic
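CellTiter-Glo luminescence gave cytotoxicity after 18 hours at 37 degrees C. The cells were HepG2 CAGA-GFP in 1% FBS DMEM, stimulated with 500 pg/mL TGF-beta after compound addition. %Activity was normalised to no-cell wells (complete cell-killing) and DMSO (no toxicity), and curves were fitted and classified.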
* marks the source's active call; other numbers are inactive results; i = inactive; ? = inconclusive; · = no result given; [ ] = another dose, or the depositor's remark. The call rests on the fitted dose curve; in most records, active means well fitted curve in the direction sought with a large enough effect; inconclusive means small, poorly fitted or top-dose-only effect, or another doubt; inactive means no such curve, though single readings can be large; an effect the other way counts as inactive or inconclusive. Potency means the concentration at half of the fitted maximal effect.

SMILES | TGFb SMAD3 inh | A549 viability | Nrf2 inh | ATXN2 expr inh | S2 tox | HepG2 tox
Cc1nnc(N/N=C/c2cccc(OCc3ccc(Cl)c(Cl)c3)c2)n1N | 22µM* | ? | -17% | 11% | ? | -104%
COc1ccc(-c2cnc(SCC(=O)Nc3cc(C)on3)n2Cc2ccco2)cc1 | -19% | -7% | -13% | -9% | i | -3%
COc1cc(C2NC(=O)N(C)C3=C2C(=O)N(c2ccccc2)C3)ccc1O (stereo unspecified) | -11% | -1% | -3% | 3% | ? | -32%
CC(C)(C)OC(=O)N1CCC(c2nnc(SCc3ccccc3Cl)o2)CC1 | -13% | -3% | -21% | -25% | i | -24%
CCCCCCSc1cc(-c2nc3ccc(C)cn3c2NCCCC)ccc1OC | ? | -14% | -15% | 0% | 14µM* | -57%
CCN(CC)CC(C)CNC(=O)c1cc(-c2ccc(Br)s2)nc2ccccc12 (stereo unspecified) | ? | -16% | 3%[9.27 µM] | 28µM* | · | -32%
CC1(C)O[C@@H]2C[C@H]3[C@@H]4CCC5=CC(=O)C=C[C@]5(C)[C@@]4(F)[C@@H](O)C[C@]3(C)[C@]2(C(=O)CO)O1 | 1% | -1% | 0.0041µM* | 3% | i | 0%
COc1ccc(NS(=O)(=O)c2ccc(Cl)c(N)c2)cc1Br | ? | 6% | ? | 4% | i | -24%
Cc1cc(C)cc(NC(=O)CCS(=O)(=O)c2cccc3nsnc23)c1 | 43% | 1% | -18%[9.27 µM] | 3% | i | -18%
O=C1S/C(=C/c2ccc(N3CCOCC3)o2)C(=O)N1Cc1ccc(F)cc1 | 53% | 3% | 19% | -25% | i | -20%
Cc1ccc(S(=O)(=O)NCC(=O)N/N=C/c2ccc(Cl)cc2Cl)cc1 | ? | 1% | 5% | 9% | ? | -51%
COc1cc(/C=C2/SC(=S)N(Cc3ccccc3)C2=O)ccc1O | 38% | ? | 6% | 6% | ? | -71%
O=C(Nc1ccncc1)c1cccc(S(=O)(=O)N2CCOCC2)c1 | -5% | -4% | -19% | -13% | i | -5%
CCC(C)NC(=O)c1ccc(-n2c(-c3ccccc3)cc3c2CCCC3)cc1 (stereo unspecified) | ? | -2% | 18µM* | · | · | -20%
O=C(CN1CCC(Cc2ccccc2)CC1)NCCc1ccc(F)cc1 | ? | ? | ? | -19% | i | -3%
CCC1CC=CC2C1C(=O)N(Cc1ccccc1)C2c1ccoc1 (stereo unspecified) | 10µM* | ? | ? | · | · | -100%
Cc1cc2oc(=O)cc(CN3CCN(c4ccccc4)CC3)c2cc1Cl | -14% | · | · | 5% | i | -17%
Cc1ccc(NS(=O)(=O)c2ccc(Cl)c(NC(=S)NC(=O)C3CCCCC3)c2)cc1Cl | ? | -88% | ? | ? | ? | 11µM*
CC(C)(C)NC(=O)NC(=O)CN1CCN(c2ccc(O)cc2)CC1 | -15% | -21% | 21µM* | -38% | i | 1%
Cc1ccc(CN2C3=NCCCN3c3ccccc32)cc1 | ? | 5% | -12% | -19% | i | -33%
Cc1cc(S(=O)(=O)NCCc2csc(-c3cccc(F)c3)n2)ccc1F | ? | -1% | · | ? | ? | 13µM*
COc1ccc(N2CCN(C(=O)CCS(=O)(=O)c3ccc4c(c3)NC(=O)C(C)S4)CC2)cc1 (stereo unspecified) | -26% | 2% | -5% | -26% | i | -7%
CC(C)c1ccc(C(C)NC(=S)NC2CCCCC2)cc1 (stereo unspecified) | ? | 9% | 18µM* | -38% | i | -17%
CCS(=O)(=O)c1ccc(N=Nc2ccc(O)c3ncccc23)c(OC)c1 | ? | 18µM* | ? | ? | · | -1%
Cn1nccc1C(=O)Nc1sc2c(c1C#N)CCCC2 | -5% | -6% | -1% | 9% | i | -21%
